# Experimental data reported in ChEMBL document CHEMBL3988442, “University of Dundee, Small-Polar-MMV Screening Library” (2021).
# Hit rate of the full screen: of about 48,000 compounds, about 13,000 (27%) showed an effect of 50% or more. Some of the results follow.
# System: Wolbachia pipientis
# Experiment: Anti-Wolbachia Cell-Based Screen
# Type: functional
# Parameters: scale not given: in the data most compounds retested in dose-response had high values
# Conditions: 5 µM
row,SMILES,Percent Effect [%]
1,Cn1ccnc1CN1CCCN(C(=O)c2ccc3[nH]cnc3c2)CC1,100.5
2,CC(C)Sc1nnc(CCNC(=O)OC(C)(C)C)o1,12.98
3,O=C(O)C(F)(F)F.O=C1CCCN1Cc1nnc2n1CCCN(Cc1ccco1)C2,117.6
4,O=C(NCCc1ccccc1)C1CCC(Cn2cnnn2)CC1 (centres undefined),3.007
5,C=C(C)COc1ccc(C(=O)NCC2CC(CC)=NO2)cc1 (centres undefined),5.055
6,CCOCCCn1c(NC(=O)c2cc(C)no2)nc2ccccc21,106.1
7,Cc1ccc2c(n1)N(CCN(C)C)CCN(C(=O)c1ccoc1)C2.O=C(O)C(F)(F)F.O=C(O)C(F)(F)F,2.564
8,NC(=O)C1CCN(C(=O)c2cccn2Cc2cccs2)C1 (centres undefined),92.97
9,Cc1cccc(OCCCNC(=O)NC(C)c2nncn2C)c1 (centres undefined),6.947
10,Cn1c(=O)oc2ccc(NC(=O)N3CCOCC3)cc21,0.8661
11,CCOC1CCCN(C(=O)c2[nH]nc(C)c2Br)C1 (centres undefined),6.367
12,CC(C)Oc1cccc(C(O)CNC(=O)CCc2ccncc2)c1 (centres undefined),-6.251
13,CCS(=O)(=O)N1CCC2(CC1)CC[C@@]1(C(=O)N(C)C)CN(C)C[C@@H]21.O=C(O)C(F)(F)F,4.402
14,O=C(NCCc1ccccc1)NCCN1CCC(c2cccs2)CC1,129.5
15,C[C@@]1(O)CCN(Cc2cc[nH]n2)C[C@H]1Oc1cccc(F)c1,94.39
16,Nc1ncnc2nc(C3CCN(C(=O)Cc4ccccc4)C3)ccc12 (centres undefined),78.69
17,COCCn1ccc2ccc(C(=O)O)cc21,99.17
18,Fc1cnc(N2CCC3(CC2)CN(Cc2ccccn2)CCO3)nc1.O=C(O)C(F)(F)F.O=C(O)C(F)(F)F,3.828
19,Cc1cc(CN2CCCC2Cn2cncn2)no1 (centres undefined),1.75
20,CN(Cc1cccnc1)C[C@@H]1OC[C@H]2CN(C(=O)C3CC3)CC[C@H]21.O=C(O)C(F)(F)F.O=C(O)C(F)(F)F,-11.76
21,COCCNc1nnc(-c2ccc(C)nc2)s1,135.2
22,COC(=O)c1cccn1C1CCN(C(=O)c2cn[nH]c2C)CC1,1.064

row,SMILES,Percent Effect [%]
1,CN(C)C(C(=O)N1CCN(CC(F)(F)F)CC1)c1ccccc1F (centres undefined),-7.118
2,CN(Cc1cnn(C)c1)c1nccc(-c2cc(C(=O)O)ccn2)n1,109.1
3,Cc1ccc(C(=O)N2C[C@@H]3COC[C@]3(COCc3cccnc3)C2)cn1,-15.81
4,CNc1cc(N2CCCC2CNCc2c[nH]nc2C(C)(C)C)ncn1 (centres undefined),0.4855
5,CC(Cc1ccco1)NC(=O)Nc1cnn(CC(N)=O)c1 (centres undefined),6.71
6,CCN(C)S(=O)(=O)N1C[C@@H]2CC[C@H](C1)N(Cc1cscn1)C2=O,-57.82
7,CC(C)Oc1ccc(CN2CCCC(N3CCCC3)C2)cc1CO (centres undefined),-11.2
8,Cc1nnc(CN(C)C2CCN(Cc3nnc(C4CCC4)o3)C2)n1C (centres undefined),92.95
9,O=C(CNc1cc(-c2ccccc2)nc2ccnn12)NC1CC1,-3.438
10,Cc1cc(C(=O)N[C@@H]2CCNC[C@H]2O)ccc1Cl,-15.13
11,Cc1cc(CCC(=O)NCc2nccn2C)ccc1Br,125.4
12,COc1cc(-c2nc3c([nH]2)CCCNC3=O)ccc1OC(C)C,84.8
13,CCCS(=O)(=O)N(C)C(=O)CCc1ccsc1,-1.511
14,CC(NC(=O)N1CCC2(C1)OCCO2)c1ccc(F)cc1Cl (centres undefined),-14.1
15,COCCn1c2c(ccc1=O)CCN(C(=O)C1CC=CC1)CC2,102.1
16,CC(=O)Nc1ccc2c(c1)CN(C(=O)c1ccco1)CC2,113.8
17,Cc1cc(CNC2(CO)CCOCC2)ccc1Br,-0.9175
18,O=C(c1ccccn1)N1CCCC(c2cc(C(F)F)n3ncnc3n2)C1 (centres undefined),111.1
19,COc1ccc(Cl)cc1CS(=O)(=O)Cc1nc(C2CC2)no1,17.46
20,COc1ccc(NC(C)c2ccc(C#N)cc2)cc1N1CCCC1=O (centres undefined),11.24
21,CN(CCn1ccc2ccccc21)C(=O)Cc1n[nH]c(=O)[nH]1,0.08952
22,Cc1nn(C)c(C)c1C1COCCN1C(=O)c1ccccc1 (centres undefined),-4.407

row,SMILES,Percent Effect [%]
1,CC(=O)N1CCOC[C@H](Oc2ccc(C(F)(F)F)cc2)C1,-13.29
2,Cc1ccc(C(=O)N2CCN(c3ncnc4nc(N)ccc34)CC2)cc1,-17.64
3,CC(C)N1c2sc(-c3ccsc3)nc2CC1C(=O)NC1CCCC1 (centres undefined),65.31
4,OCCn1nnnc1Cc1ccc(Br)cc1,-3.897
5,COC(=O)CCN(C)C(=O)c1csc(Cc2ccccc2F)n1,117.5
6,CN(CCOc1ccccc1F)S(=O)(=O)CC1CCOCC1,2.029
7,CN(C)[C@@H]1CN(Cc2ccccc2O)C[C@H]1c1cn(C)c2ccccc12.Cl,136.4
8,O=C(CS(=O)(=O)CC1CCCCC1)NC1CCCCNC1=O (centres undefined),-2.84
9,CC1(C)CN(C(=O)c2cc(F)cc3[nH]cnc23)CCS1,94.05
10,Cc1cccc(-c2noc(C)c2C(=O)NC2CCCOC2)c1.O=C(O)CC(O)(CC(=O)O)C(=O)O (centres undefined),154
11,Cc1ccc(CN2C[C@@H]3[C@@H](C(=O)NCC4CC4)CCS(=O)(=O)[C@@H]3C2)cc1.O=C(O)C(F)(F)F,110.7
12,CCOCC(=O)N1CCC(C2CCN(Cc3ccc(Cl)cc3)C2)CC1 (centres undefined),-8.468
13,CCS(=O)(=O)N1CCc2nc(C3CCN(C(=O)C4CC4)C3)nc(O)c2C1 (centres undefined),88.69
14,O=C(C[C@@H]1COC[C@H]2CN(Cc3ccsc3)C[C@@H]12)N1CCCC1,-43.11
15,CNC(=O)N1CCC2(CC1)C(=O)N(C)c1c(F)cccc12,16.38
16,CCCn1ccnc1CN1C[C@@H](NC(C)=O)[C@H](c2ccc(OC)cc2)C1,-11.71
17,O=S(=O)(c1cc(F)ccc1F)N1CCCC1c1ccncc1 (centres undefined),90.37
18,CC(=O)N(Cc1noc(C2CC2)n1)C1CCN(Cc2nccn2C)C1 (centres undefined),3.362
19,CCN(CC)C(=O)CNS(=O)(=O)c1cc(Br)ccc1F,7.808
20,Cc1cnn(CC2CCCN2C(=O)c2sccc2C#N)c1 (centres undefined),-6.888
21,CCS(=O)(=O)c1ncc(CN(C)Cc2ccccn2)n1CCOC,-6.84
22,CN1CCN(C(=O)c2ccc3c(c2)[nH]c(=O)n3C2CCCC2)CC1,14.39

row,SMILES,Percent Effect [%]
1,Cc1nc2cc(C(=O)N(CCC#N)CCC#N)ccc2n1C,-0.9305
2,Cn1cncc1CNC1CC2(CCN(S(C)(=O)=O)CC2)c2ccccc21.O=C(O)C(F)(F)F (centres undefined),-9.896
3,CCn1c(Cn2cccn2)nnc1C1CCN(Cc2ccc(C)o2)CC1,4.312
4,O=C(Nc1ccccc1)N1CCC(N2Cc3ncccc3C2=O)CC1,-2.29
5,CC(C)Nc1nc(N2CCCC2)nc2c1CN(C(C)C)CC2,4.85
6,Cc1cnc(N2CCOC3(CCCN(C(=O)C(C)C)C3)C2)nc1 (centres undefined),-6.845
7,CSC(C)C(=O)N1CCCN(c2ncccc2C#N)CC1 (centres undefined),94.48
8,CCN(Cc1ccccc1)C(=O)CCN1CC(O)C1,89.96
9,Cc1cnn(CC2CCCN2C(=O)Cc2n[nH]c3ccccc23)c1 (centres undefined),2.79
10,Cc1nc(C)n(CCCn2ccnc2-c2cc3n(n2)CCCNC3)n1,0.4256
11,CN(Cc1nc(C(C)(C)C)no1)C1CCS(=O)(=O)C1 (centres undefined),-19.08
12,COCCNc1ccc(CNC(=O)C2COc3ccccc32)cc1 (centres undefined),-1.749
13,Cn1ccc(C2CCCCN2C(=O)c2cccc(Cn3cccn3)c2)n1 (centres undefined),-10.23
14,OCc1ccc(-c2c(-c3ccccc3)ncn2CCN2CCOCC2)o1,6.374
15,Cc1cccc(CN2C[C@@H]3CN(C(=O)c4ccsc4)C[C@@H]3C2=O)n1.O=C(O)C(F)(F)F,-3.63
16,OC(COCc1ccccc1F)CN1CCc2c(ncn2C2CC2)C1 (centres undefined),-3.372
17,CNC(=O)Cc1ccc(NC(=O)NCc2nc(C)sc2C)cc1,5.733
18,O=C1CCCN1CCc1noc(-c2ccc3[nH]cnc3c2)n1,-10.57
19,CC1(C)[C@H]2CC=C(CN3CCCn4nc(CCC(=O)O)cc4C3)[C@@H]1C2,1.513
20,Cc1cnc2n1CCN(C)C21CCN(CC2CC2)CC1.O=C(O)C(F)(F)F.O=C(O)C(F)(F)F.O=C(O)C(F)(F)F,2.342
21,Cc1cnc(N2CC3(CCN(C(=O)c4ccoc4)C3)C2)nc1,-4.182
22,c1n[nH]cc1CCCN1CCC(OC2CCCCC2)CC1,7.391

row,SMILES,Percent Effect [%]
1,CSCC1CCN(c2nc(N)ncc2C)CC1,-31.92
2,O[C@H]1Cc2ccccc2[C@H]1n1ccnc1-c1cc2n(n1)CCNC2,-8.508
3,O=C(C1CC1)N1CC[C@H](c2nc3ccccc3o2)C1,7.952
4,CCN1C(=O)COC[C@@H]1[C@H](O)c1ccc(NC(=O)COC)cc1,-2.196
5,CO[C@H]1CCN(Cc2nccs2)C[C@@H]1Cc1ccccc1,1.604
6,CC(C)=Cc1c(-c2ccccc2)ncn1CCN(C)S(C)(=O)=O,-6.043
7,CN(C)CC1(O)CCN(S(=O)(=O)c2cccc(F)c2)C1 (centres undefined),142.4
8,Cc1cc(C)c(CNC(=O)N2CCCC2c2ccccn2)c(=O)[nH]1 (centres undefined),93.91
9,COc1c(C2CCCN2c2ncnc3c2CCC3)c(C)nn1C (centres undefined),-10.62
10,c1nc(N2CCCC(Cn3cncn3)C2)c2ccsc2n1 (centres undefined),13.9
11,NC(=O)c1noc(Cn2ncc3ccccc3c2=O)n1,-15.29
12,Cc1ccc(CN2CCOC3(COCCN(C(C)C)C3)C2)s1.O=C(O)C(F)(F)F.O=C(O)C(F)(F)F (centres undefined),-2.418
13,Cc1cccc(NC(=O)c2sc(C)nc2C)n1,165.1
14,CN1CCC(N(C)CCC(=O)N2CCC(CCc3ccccc3)CC2)C1 (centres undefined),-7.751
15,Cc1ccc(CNCCCNS(C)(=O)=O)c(Br)c1,3.842
16,COc1cccc(CNC(=O)c2cccnc2N)c1,120.4
17,Cn1cnc(S(=O)(=O)N2C[C@@H]3CC[C@H](C2)N(Cc2cscn2)C3=O)c1,-55.67
18,N[C@H]1CN(Cc2cnc(N3CCCC3)nc2)C[C@@H]1C1CC1,-16.17
19,COCC(C)N1CCc2onc(-c3ccc(C(F)(F)F)cc3)c2C1 (centres undefined),-24.24
20,CCc1cc(C(=O)N2CCc3c(ncn3CCc3ccccc3)C2)[nH]n1,0.9556
21,CCCn1ncc(-c2ccnc(NC3CCSC3)n2)c1C (centres undefined),-13.99
